# CtBP-E1A blk: qHTS Assay for Inhibitors of the CtBP/E1A Interaction | AlphaScreen GST-E1A/His-CtBP binding, 1536-well; active compounds read low | 340,000 tested, 0.49% active | activity change, % (no concentration beside the values) | CtBP / adenovirus E1A interaction (AlphaScreen); in the data active means activity change below about -65%; inconclusive means mostly about -30% to -63%
#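 Homogeneous bead-based format: GST-tagged E1A captured on glutathione donor beads, His-tagged CtBP on nickel acceptor beads; compounds precede bead addition by 2 h at 37 °C.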
# Six1-Eya2 inh: qHTS Assay for Inhibitors of the Six1/Eya2 Interaction; activity change, % (test concentration not listed); AlphaScreen GST-Six1/His-Eya2 binding, biochemical; active compounds read low; AID 651725, 2012; 360,000 tested, 0.56% active; Homeobox protein SIX1 (Homo sapiens) + Protein phosphatase EYA2 (Homo sapiens), …; in the data active means activity change below about -65%; inconclusive means mostly about -30% to -63%
# Target sequence (O00167 whole entry, looked up): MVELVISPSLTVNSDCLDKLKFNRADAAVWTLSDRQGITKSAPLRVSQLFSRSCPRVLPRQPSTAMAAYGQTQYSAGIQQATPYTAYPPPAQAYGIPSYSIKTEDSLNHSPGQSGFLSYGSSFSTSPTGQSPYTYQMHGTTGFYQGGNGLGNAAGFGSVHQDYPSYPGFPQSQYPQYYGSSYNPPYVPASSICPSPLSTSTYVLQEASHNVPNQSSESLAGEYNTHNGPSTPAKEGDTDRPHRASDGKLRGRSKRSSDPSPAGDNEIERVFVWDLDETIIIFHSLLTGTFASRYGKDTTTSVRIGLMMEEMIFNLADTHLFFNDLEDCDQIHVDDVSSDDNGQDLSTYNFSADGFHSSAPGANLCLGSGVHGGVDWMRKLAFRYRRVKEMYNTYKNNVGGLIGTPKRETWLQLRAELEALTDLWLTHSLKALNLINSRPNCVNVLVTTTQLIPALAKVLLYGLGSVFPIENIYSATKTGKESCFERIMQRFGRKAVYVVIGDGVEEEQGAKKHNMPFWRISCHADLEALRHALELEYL
# Target sequence (Q15475 whole entry, looked up): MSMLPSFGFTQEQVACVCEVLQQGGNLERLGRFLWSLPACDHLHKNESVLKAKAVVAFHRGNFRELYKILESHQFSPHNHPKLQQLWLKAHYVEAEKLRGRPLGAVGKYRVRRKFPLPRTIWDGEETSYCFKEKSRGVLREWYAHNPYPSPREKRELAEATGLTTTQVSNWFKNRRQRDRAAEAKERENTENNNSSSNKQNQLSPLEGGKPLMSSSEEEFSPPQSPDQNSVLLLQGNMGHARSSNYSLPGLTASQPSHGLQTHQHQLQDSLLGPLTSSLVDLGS
#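 GST-Six1 + His-Eya2 (5X stock: 250/500 nM); Tris pH 8.0, 300 mM NaCl, 0.05% BSA, 0.02% Tween 20; GSH donor/Ni acceptor beads; 1 h 37 °C dark; AlphaScreen readout.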
# RORg inh: qHTS for inhibitors of ROR gamma transcriptional activity; Nuclear receptor ROR-gamma (Mus musculus), P51450; Drosophila S2 Gal4-RORgamma UAS-luciferase reporter, 20 h; Potency, µM (titrated, usually from 53.6 µM), for the others: at the highest dose activity change, negative = inhibition, usual class: inhibitors; 310,000 tested, 5.4% active; AID 2551, 2010; further: potency means the concentration at half of the fitted maximal effect; nearly all actives have a fitted effect of over 60% in size
#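 Compounds are pin-transferred onto Drosophila Schneider cells expressing a copper-inducible Gal4–ROR gamma transactivation domain fusion. After 1 hr, copper sulfate is added to 700 uM final; luciferase is read 20 hr later.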
# VP16 counter: VP16 counterscreen qHTS for inhibitors of ROR gamma transcriptional activity; Drosophila S2 Gal4-VP16 UAS-luciferase, luminescence, 20 h; Potency, µM (doses to about 53.6 µM), without a hit: at the highest dose activity, negative = inhibition, most hits filed as inhibitors; 310,000 tested, 3.5% active;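 further: Gal4-VP16 expression switched on by copper sulfate through the metallothionein promoter; potency means the concentration at half of the fitted maximal effect; nearly all actives have a fitted effect of over 50% in size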
# PKM2 activator: qHTS Assay for Activators of Human Muscle isoform 2 Pyruvate Kinase. 260,000 tested, 0.34% active. purified PKM2, Kinase-Glo ATP luminescence, activation; response scale: 0% is enzyme alone, no compound. Pyruvate kinase PKM (Homo sapiens), P14618. Potency, µM (top dose mostly 57.5 µM), inactives show at the top dose activation, hits mostly activators; further: potency means the concentration at half of the fitted maximal effect; nearly all actives have a fitted effect of over 55% in size
#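 Purified hPK-M2 (>95%) run at intermediate activity with 0.1 mM ADP and 0.5 mM PEP in 50 mM imidazole pH 7.2, KCl, MgCl2; 1 h room temperature. ATP formed read by Kinase-Glo luminescence; normalized to uninhibited and no-enzyme controls.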
# Active calls of the source: *; ? = inconclusive; / = no result shown; [ ] = another dose, or the depositor's remark. The list is not random: actives were taken first. Their share in the collection is about 5.6%. Unless noted, the call rests on the fitted dose curve; in most records, active means well fitted curve in the direction sought with a large enough effect; inconclusive means small, poorly fitted or top-dose-only effect, or another doubt; inactive means no such curve, though single readings can be large; an effect the other way counts as inactive or inconclusive. On the % scale 0 is the no-effect control and ±100 the full control effect.
SMILES,CtBP-E1A blk,Six1-Eya2 inh,RORg inh,VP16 counter,PKM2 activator
O=C(/C=C/c1ccc(Br)cc1)NC(=S)N1CCOCC1,-23,-10,0.71µM*,0.4µM*,-4%
Cc1ccccc1S(=O)(=O)NC(=O)C1(C)CCN1C(=O)C1(c2ccccc2)CC1 (stereo unspecified),2,5,/,/,/
COc1ccc(-c2cc3nc(C)n(N)c(=O)c3s2)cc1,/,1,1.8µM*,1.3µM*,-72%
CNC(=S)N/N=C1\C(=O)c2cccc3cccc1c23,-16,-12,0.5µM*,2.5µM*,-12%
COc1c(-c2coc3cc4c(cc3c2=O)CC(O)C(C)(C)O4)ccc2c1C=CC(C)(C)O2 (stereo unspecified),/,/,1.1µM*,-4%,/
CCc1nnc(NC(=O)c2cc(Cl)ccn2)s1,-93*,-77*,4.5µM*,7.1µM*,/
CCc1ccc(-c2nc(CSCC(=O)NC3CC3)c(C)o2)cc1,-1,7,2µM*,?,/
Cc1ccc2c(c1)[nH]c1c(N3CCN(Cc4ccccc4)CC3)ncnc12,4,-5,?,3.2µM*,-8%
CCn1cc([N+](=O)[O-])c(C(=O)N2N=C(c3ccc(Cl)c(Cl)c3)CC2c2ccccc2O)n1 (stereo unspecified),-11,-12,?,?,22µM*
CN(C)c1ccc(C(=S)N2CCNCC2)cc1,-11,-6,-16%,-6%,4%
Cc1cc(C(=O)N/N=C/c2cccc([N+](=O)[O-])c2O)n[nH]1,/,-91*,13µM*,?,-3%
COc1cccc(NC(=O)CN(C)S(=O)(=O)c2ccc3[nH]c(=O)oc3c2)c1,-18,-6,2%,0%,/
CC(C)OC(=O)CN1C(=O)S/C(=C/c2ccc(N3CCCCC3)o2)C1=O,10,-6,?,13µM*,18%
Cc1ccccc1Nc1c(-c2cccnc2)nc2ccccn12,-17,-3,-3%,1%,3%
CCOc1ccc(OCCSc2nc3ccccc3[nH]2)cc1,-8,-7,1%,1%,12%
COc1ccc(CNC(=O)Cc2nn(C)c(=O)c3ccccc23)cc1,4,2,?,8.9µM*,-3%
Cc1[nH]n(-c2ccccc2)c(=O)c1N=Nc1c(Cl)cccc1Cl,/,-23,13µM*,?,-2%
Cc1ccn2c(Nc3ccccc3C)c(-c3ccccn3)nc2c1,-93*,-82*,14µM*,?,2%
COc1ccc(N(CC(=O)NCCSCc2ccc(Cl)cc2)S(C)(=O)=O)cc1Cl,/,-8,?,-4%,-5%[11.5 µM]
CCOc1ccc(-c2nnc(NC(=O)c3ccc(OCC(C)C)c(OC)c3)o2)cc1,-1,-4,0.028µM*,0.025µM*,6%
COc1ccc(NC(=O)c2cccs2)c([N+](=O)[O-])c1,-15,-7,11%,-4%,-6%
O=C(NCc1ccccn1)c1c(O)c2cccc3c2n(c1=O)CC3,1,1,2.8µM*,?,8.9µM*
O=C(CC1SC(N2CCOCC2)=NC1=O)Nc1ccc(Cl)c(C(F)(F)F)c1 (stereo unspecified),/,7,/,/,/
CCc1cc(=O)oc2c(C)c(OS(C)(=O)=O)ccc12,0,-3,/,/,/
COc1ccc(NC(=S)NCCc2ccccc2OC)c(OC)c1,-11,-6,-136%,?,-1%
CCC(C)(C)c1ccc(OCCCC[n+]2ccccc2)c(C(C)(C)CC)c1,-2,8,?,18µM*,1%
O=C(O)c1cc2c(ccc3ccccc32)oc1=O,/,/,-32%,-3%,-1%
Cc1ccc(S(=O)(=O)Nc2cc(Cl)c(O)c3ncccc23)cc1,-89*,-90*,0.71µM*,1.3µM*,12%

# Source: PubChem BioAssay
